Data: the supplement of paper PMC11417369
± gives the standard deviation of the averaged measurements. The full ranking holds about 25,000 sequences; the median of “ln(normalized median fluorescence intensity)” is about 8.6, and the highest 2% start at about 10. Shown is part of a subset that was picked to be rich in the highest values.

tested on: PfAP2-EXP AP2 domain (GST-tagged); assay: gcPBM binding intensity (ln(normalized median fluorescence intensity)); higher = stronger DNA binding
Method in brief: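 GST-tagged P. falciparum DNA-binding domains, expressed in E. coli (about 25 μg on average), were applied for 1 h to an Agilent 4 × 180k array of primer-extended double-stranded 36-bp intergenic genomic probes plus negative controls. The binding buffer was 1× PBS with 1% milk, 0.2 mg/ml BSA, 0.5% salmon testes DNA and 0.03% Triton X-100. Bound protein was detected with Alexa488 anti-GST antibody and scanned at 488 nm. Binding intensity is the highest Masliner-normalised natural-log median intensity across replicate spots of either probe orientation.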

| Sequence | gcPBM binding intensity (ln) |
| --- | --- |
| CATATACATAAACACACACACACATAAATAAATATA [CACACA_site4864] | 8.68 ± 0.54 |
| TATATTCTTTTAAACAGTACACACACACATATATAT [XGTACX_site1701] | 8.96 ± 0.44 |
| ATTATATATATATATAAACACACATAAATATAAATA [CACACA_site8291] | 8.56 ± 0.38 |
| TATTTATATAGACACACACACATATATTTATATTTT [CACACA_site7240] | 8.52 ± 0.45 |
| ACTAAAAGATATATAATTTCTTTCTTATTTATTTTT [CACACA_negctrl_site842] | 8.1 ± 0.35 |
| TACAAAAAAAGATGATGTACAATGAAAAATAAGAAA [XGTACX_site5840] | 9.18 ± 0.37 |
| TGACCGTTTTAAGAGTGTACAAAAAAAAAAAAAAAA [XGTACX_site4141] | 8.21 ± 0.43 |
| GTCCAATAAGGAAGAGTGCAAAAATTAAATAATATA [GTGCAC_site9751] | 8.76 ± 0.28 |
| CTTAATATTCTTTAAAGTACACAAAATAAGAATATA [XGTACX_site5489] | 8.87 ± 0.59 |
| ATACATTCTAATACGTGTACATATATATATATATAT [XGTACX_site1881] | 10.2 ± 0.28 |
| AATGGATGGTCCAAATGTACATATATATATATATAT [XGTACX_site4800] | 10.1 ± 0.41 |
| TGGTTTCAATAATTAATAAAATATATTATTGTGAAA [CACACA_negctrl_site442] | 7.95 ± 0.41 |
| TTAATTTACATGAACTGTACATAACATTTTTTTAAA [XGTACX_site4672] | 8.38 ± 0.38 |
| ATATATATATATATATGGTAAAGTAAAAGGAAATAC [XGTACX_negctrl_site45] | 10.3 ± 0.3 |
| TATATATATAAACACACACACATATATATATATATA [CACACA_site4584] | 10.1 ± 0.35 |
| TTAAAAAAAAAACACACACACATACACATATATATA [CACACA_site3299] | 8.77 ± 0.33 |
| AATTGGAAGAAAAAAAAGGAAGGAAAGTTATTACAT [GTGCAC_negctrl_site74] | 8.62 ± 0.41 |
| GTAAATACACATATGTGTACATATATATATATATAT [XGTACX_site3696] | 10.2 ± 0.35 |
| AAACATAAGGGACACACACACATATATATATATATA [CACACA_site5920] | 10.3 ± 0.16 |
| TACATATTTATATACACACACACACGGATATTTATA [CACACA_site7239] | 8.94 ± 0.28 |
| AGGATAATATACAAAAGTACATAAAACTAAAAAAAC [XGTACX_site605] | 9.01 ± 0.24 |
| TATTTTATAAATTAATGTACATAAATTATATCTACT [XGTACX_site3625] | 8.35 ± 0.16 |
| ATGTAGGTTAATTATTGTACGTAGGGGGTGTATATT [XGTACX_site3973] | 10.2 ± 0.48 |

| Sequence | gcPBM binding intensity (ln) |
| --- | --- |
| CATATATACACATACACACACACACGGACACGCACA [CACACA_site6910] | 8.87 ± 0.53 |
| ATATTATATATATACACACACACATGCATGCACCTA [CACACA_site106] | 10.07 ± 0.099 |
| CGCTCTCTTTAATATTGTACATATATATTATATATA [XGTACX_site7017] | 8.77 ± 0.35 |
| TTATTTTTATATTTCACACACATATACTTTTACATA [CACACA_site4097] | 8.8 ± 0.47 |
| TATATATATATATATTGTACATATTAATATTAGAAA [XGTACX_site8923] | 10.1 ± 0.39 |
| AGACGAAAATAATAAAGTACTAAAAAAAAAAAAAAA [XGTACX_site927] | 8.14 ± 0.51 |
| ATAACACAAAATTGTTGTACACGTGTTAATAAGTGA [XGTACX_site4452] | 9.12 ± 0.33 |
| CATACATACATACATACACACATACAGATATATATA [CACACA_site4890] | 9.15 ± 0.32 |
| AAAAAATTATAAAAGTGTACATATATATATATATAT [XGTACX_site154] | 10 ± 0.38 |
| CTAAACCTTTTGAGCACACATATATATATATATATA [CACACA_site1782] | 10.4 ± 0.16 |
| TTTTTTTTTTCTCCTGCATGCAGCATTTATATATTA [TGCATGCA_site390] | 10.3 ± 0.13 |
| ATGATATGGATAAATACACACAATAAAATAATGTCT [CACACA_site6786] | 8.71 ± 0.43 |
| AAAATAATATTTAATACACACATAATTATAATATAA [CACACA_site782] | 8.48 ± 0.32 |
| TAATTGTACACATGCACACACAAATATTATAGATGT [CACACA_site6528] | 8.99 ± 0.37 |
| TATATATATATGTATACACACATATGTATGTTATGT [CACACA_site4053] | 9.65 ± 0.28 |
| ATCATGTTATATACATGTACATATATATATATATAA [XGTACX_site609] | 8.51 ± 0.4 |
| TTTATTTTTTGTGGCACACAGAAGAAACAAGAACAA [CACACA_site1696] | 9.12 ± 0.35 |
| CCATAAAAAGGATACACACACACACCCACATATATA [CACACA_site903] | 8.71 ± 0.45 |
| ATATATATATATTCCACACACACACTAATAAAAAAA [CACACA_site9214] | 9.94 ± 0.16 |
| AACATTATAAGACACACACACACATATATATATATA [CACACA_site8259] | 10.1 ± 0.39 |
| ATATATATATATATATATATATATATATATAAGTGG [XGTACX_negctrl_site90] | 9.94 ± 0.35 |
| TTAGATATAATATATACACACCAACGAACGAAGAAA [CACACA_site4763] | 9.12 ± 0.54 |
| ATAAATATCATATATATACACACGTAATACATAATA [CACACA_site4001] | 8.4 ± 0.44 |

| Sequence | gcPBM binding intensity (ln) |
| --- | --- |
| ATTTATTTTCTGTGTACACATATGTTGGGTATTTTA [CACACA_site5902] | 9.14 ± 0.45 |
| ATTTATTATATATACACACATACATATATATATATA [CACACA_site2159] | 9.91 ± 0.42 |
| TTAAAAATAATATTATGTACTAAGAATAAATATATA [XGTACX_site3100] | 8.34 ± 0.43 |
| TTTTAAAGCATATCATATAAAGAACATGACATAGGA [CACACA_negctrl_site630] | 8.61 ± 0.33 |
| TATATATTGCCCTTCACACACACACCCATATATATA [CACACA_site2493] | 9.06 ± 0.42 |
| TATATATAAATATTCAGTACATAGTGCTATTAAGTG [XGTACX_site1979] | 8.605 ± 0.064 |
| TAATATTGACTATATACACACATATATATATATATA [CACACA_site575] | 10.2 ± 0.28 |
| ACATATTATATATGTGTGCACATATATATATATTTA [GTGCAC_site9591] | 8.47 ± 0.13 |
| TAATACCATAACAAGTGTACATAAATAATTATTGTA [XGTACX_site4949] | 8.8 ± 0.44 |
| TTTCTTTTACATATTTGTACATATATAAATTTATAT [XGTACX_site1787] | 8.91 ± 0.35 |
| CATATTTGCACTTTCACACATAAATATATAACTATA [CACACA_site6016] | 8.91 ± 0.31 |
| AAATTTCAATAATCTACACACATAAAAAAACAAAAG [CACACA_site1702] | 8.82 ± 0.52 |
| ATATATATTTATATATGTACATATTTTTGTGTATTT [XGTACX_site1183] | 8.55 ± 0.43 |
| CAAGGAACCGGACACACACACATAAATGTATTTATA [CACACA_site4574] | 8.46 ± 0.5 |
| TTTAAAAAGTTATGAAGTACATATATATATATATAT [XGTACX_site2188] | 10.2 ± 0.29 |
| ACACATAAATGAATAAATAAATAAATATAAATATAA [CACACA_negctrl_site1784] | 8.36 ± 0.29 |
| CATATACATACACATACACACATACAGACATACACA [CACACA_site6919] | 8.69 ± 0.37 |
| CAAGTAGATATTATACGTACATATATATATATATAT [XGTACX_site8349] | 10.2 ± 0.32 |
| AAAAAAAAAAAACATACACACACATATATATATATA [CACACA_site8452] | 10 ± 0.54 |
| CATATTAATATTATGGGTACATATAAATTTACATTC [XGTACX_site687] | 8.64 ± 0.38 |
| ATATAGTAAAATTATACACACATGAATTTTCCCATG [CACACA_site1770] | 8.48 ± 0.49 |
